This is part of a sample that, as a whole, favours compounds with a hit. Of some 83,000 tested, about 20% had one in any assay.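 Negative percent growth values reflect cell death: -40 means 40% of the cells present at the start died, and -100 means all died.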 Unmarked numbers belong to inactive results. Active and inactive are the calls of the source. How the source made its calls: active means growth percent below 10; inactive means the rest.
Legend:
Assay in all cases: NCI-60 one-dose screen, 48 h (100 = growth as untreated, 0 = no growth, -100 = all killed)
[1] = test system: HCT-15 colon
[2] = test system: HT29 colon
[3] = test system: SNB-75 CNS
[4] = test system: SNB-19 CNS
[5] = test system: U251 CNS
[6] = test system: PC-3 prostate
[7] = test system: SK-MEL-5 melanoma
[8] = test system: UACC-62 melanoma
[9] = test system: LOX IMVI melanoma
[10] = test system: SK-MEL-28 melanoma
[11] = test system: SK-MEL-2 melanoma
[12] = test system: EKVX NSCLC
[13] = test system: SN12C renal
[14] = test system: UO-31 renal
[15] = test system: TK-10 renal
[16] = test system: ACHN renal; settings: 10 µM unless noted
[17] = test system: A498 renal
[18] = test system: CCRF-CEM leukemia
[19] = test system: MOLT-4 leukemia
[20] = test system: CAKI-1 renal; settings: 10 µM unless noted

COc1ccc(C(=O)/C=C/c2ccc(OCc3ccc(Cl)cc3)cc2)cc1OC
growth ([1]; 10 µM): 92.9%
growth ([1]; 100 µM): 34.1%
growth ([2]; 10 µM): 87.2%
growth ([2]; 100 µM): 35.8%
growth ([3]; 10 µM): 96.9%
growth ([3]; 100 µM): -26.3% (active)
growth ([4]; 10 µM): 105%
growth ([4]; 100 µM): -47.3% (active)
growth ([5]; 10 µM): 93.2%
growth ([5]; 100 µM): -90.3% (active)
growth ([6]; 10 µM): 97.5%
growth ([6]; 100 µM): 16.9%
growth ([7]; 10 µM): 92.3%
growth ([7]; 100 µM): -10.4% (active)
growth ([8]; 10 µM): 96.1%
growth ([8]; 100 µM): 23.6%
growth ([9]; 10 µM): 88.8%
growth ([9]; 100 µM): 22.1%
growth ([10]; 10 µM): 103%
growth ([10]; 100 µM): 55.9%
growth ([11]; 10 µM): 98.3%
growth ([11]; 100 µM): 48.5%
growth ([12]; 10 µM): 109%
growth ([12]; 100 µM): 29.1%
growth ([13]; 10 µM): 107%
growth ([13]; 100 µM): 28.5%
growth ([14]; 10 µM): 85.8%
growth ([14]; 100 µM): 41.4%
growth ([15]; 10 µM): 101%
growth ([15]; 100 µM): 0.092% (active)
growth [16]: 103%
growth ([17]; 10 µM): 85.5%
growth ([17]; 100 µM): -33.3% (active)
growth ([18]; 10 µM unless noted): 73.4% [100 µM]
growth ([19]; 10 µM): 90.4%
growth ([19]; 100 µM): 62.8%

COc1ccc(C(=O)/C=C/c2ccc(OCc3cccc(C(F)(F)F)c3)c(OC)c2)cc1OC
growth ([1]; 10 µM): 73%
growth ([1]; 100 µM): 14.4%
growth ([2]; 10 µM): 54.3%
growth ([2]; 100 µM): 19.6%
growth ([3]; 10 µM): 93.6%
growth ([3]; 100 µM): -27.5% (active)
growth ([4]; 10 µM): 93.9%
growth ([4]; 100 µM): -21.9% (active)
growth ([5]; 10 µM): 75%
growth ([5]; 100 µM): -51.7% (active)
growth ([6]; 10 µM): 69.1%
growth ([6]; 100 µM): -7.78% (active)
growth ([7]; 10 µM): 76.5%
growth ([7]; 100 µM): -34.4% (active)
growth ([8]; 10 µM): 78.4%
growth ([8]; 100 µM): 20.7%
growth ([9]; 10 µM): 51%
growth ([9]; 100 µM): 10%
growth ([10]; 10 µM): 101%
growth ([10]; 100 µM): 46.3%
growth ([11]; 10 µM): 89.1%
growth ([11]; 100 µM): 32.6%
growth ([12]; 10 µM): 114%
growth ([12]; 100 µM): 16.1%
growth ([13]; 10 µM): 97%
growth ([13]; 100 µM): 17%
growth ([14]; 10 µM): 67.2%
growth ([14]; 100 µM): 24.6%
growth ([15]; 10 µM): 117%
growth ([15]; 100 µM): 7.32% (active)
growth [16]: 93.4%
growth ([17]; 10 µM): 93.9%
growth ([17]; 100 µM): -12.8% (active)
growth ([18]; 10 µM): 51.1%
growth ([18]; 100 µM): 12.6%
growth ([19]; 10 µM): 42.2%
growth ([19]; 100 µM): -3.95% (active)

COc1ccc(/C=C/C(=O)c2cc3c(N)c(C(=O)Nc4ccccc4Cl)sc3nc2C)cc1
growth ([1]; 10 µM unless noted): 54.2%
growth ([2]; 10 µM unless noted): 39.2%
growth ([3]; 10 µM unless noted): -6.43% (active)
growth ([4]; 10 µM unless noted): 44.7%
growth ([5]; 10 µM unless noted): 31.7%
growth ([6]; 10 µM unless noted): 59.2%
growth ([7]; 10 µM unless noted): -56.1% (active)
growth ([8]; 10 µM unless noted): -1.92% (active)
growth ([9]; 10 µM unless noted): 48.2%
growth ([10]; 10 µM unless noted): 42%
growth ([11]; 10 µM unless noted): 30.6%
growth ([12]; 10 µM unless noted): 66.8%
growth ([13]; 10 µM unless noted): 53.8%
growth ([14]; 10 µM unless noted): -10.2% (active)
growth ([15]; 10 µM unless noted): 20.4%
growth [16]: 10.2%
growth [20]: 31.9%
growth ([17]; 10 µM unless noted): 30.9%
growth ([18]; 10 µM unless noted): 58.9%
growth ([19]; 10 µM unless noted): 36.2%

Nc1c(C(=O)Nc2ccncc2)sc2nc3c(cc12)CCCCCCCC3
growth ([1]; 10 µM unless noted): -82.2% (active)
growth ([2]; 10 µM unless noted): -92.6% (active)
growth ([3]; 10 µM unless noted): -96.2% (active)
growth ([4]; 10 µM unless noted): -77.1% (active)
growth ([5]; 10 µM unless noted): -89.2% (active)
growth ([6]; 10 µM unless noted): -18.9% (active)
growth ([7]; 10 µM unless noted): -96.1% (active)
growth ([8]; 10 µM unless noted): -94.9% (active)
growth ([9]; 10 µM unless noted): -84.7% (active)
growth ([10]; 10 µM unless noted): -91.4% (active)
growth ([11]; 10 µM unless noted): -86.7% (active)
growth ([12]; 10 µM unless noted): -31.2% (active)
growth ([13]; 10 µM unless noted): -65.1% (active)
growth ([14]; 10 µM unless noted): -95% (active)
growth ([15]; 10 µM unless noted): -75.6% (active)
growth [16]: -98.8% (active)
growth [20]: -94.8% (active)
growth ([17]; 10 µM unless noted): -9% (active)
growth ([18]; 10 µM unless noted): -37.9% (active)
growth ([19]; 10 µM unless noted): -40.6% (active)

C=C1C(=O)O[C@H]2[C@H]1CC/C(COC(=O)NCc1ccc(Cn3c(=O)sn(CCCI)c3=O)cc1)=C\CC[C@@]1(C)O[C@@H]21
growth ([1]; 10 µM unless noted): 26.9%
growth ([2]; 10 µM unless noted): -46.1% (active)
growth ([3]; 10 µM unless noted): 71.7%
growth ([4]; 10 µM unless noted): 96.2%
growth ([5]; 10 µM unless noted): 50.9%
growth ([6]; 10 µM unless noted): 49.2%
growth ([7]; 10 µM unless noted): 91.9%
growth ([8]; 10 µM unless noted): 15.6%
growth ([9]; 10 µM unless noted): -24.5% (active)
growth ([10]; 10 µM unless noted): 4.93% (active)
growth ([11]; 10 µM unless noted): 68.5%
growth ([12]; 10 µM unless noted): 91.7%
growth ([13]; 10 µM unless noted): 2.19% (active)
growth ([14]; 10 µM unless noted): -30.1% (active)
growth ([15]; 10 µM unless noted): 0.113% (active)
growth [16]: 16.2%
growth [20]: 33.7%
growth ([17]; 10 µM unless noted): 105%
growth ([18]; 10 µM unless noted): -9.69% (active)
growth ([19]; 10 µM unless noted): 9.74% (active)

Reference: PubChem BioAssay (NCI)
